# Measurements from PubChem BioAssay (NCATS).
# Records with an inconclusive call do not appear. Entries that show only a call come without a potency. Unmarked numbers belong to inactive results. Calls of active or inactive are those of the source. Calls come from the whole dose curve; as a rule, active = well fitted curve in the direction sought with a large enough effect; inconclusive = small, poorly fitted or top-dose-only effect, or another doubt; inactive = no such curve, though single readings can be large; an effect the other way counts as inactive or inconclusive.
# Columns and labels:
# CRL-7250 = normal cell line; test: Cytotoxic Profiling of Annotated Libraries Using Quantitative High-Throughput Screening (AID 1296008); settings: Five cell lines viability, CellTiter-Glo ATP luminescence, 48-72 h; max response: active compounds read low; note: nearly all actives have a fitted effect of over 60% in size
# Procedure, shortened: (§1)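 Compounds were pin-transferred onto cells and incubated 48 or 72 hr at 37 degree Celsius, 95% humidity. CellTiter-Glo was added, plates sat 10 min at room temperature, then ATP-coupled luminescence was imaged as the viability read-out.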
# HaCat = test: as above; settings: Five cell lines viability, CellTiter-Glo ATP luminescence, 48-72 h; max response: active compounds read low
# Procedure, shortened: as §1
# NIH3T3 = test: as above; settings: Five cell lines viability, CellTiter-Glo ATP luminescence, 48-72 h; max response: active compounds read low
# Procedure, shortened: as §1
# C33A = test: Primary qHTS to identify gynecologic anti-cancer compounds using libraries of approved drugs and bioactive compounds (AID 1345084); settings: Gynecologic cancer cell panel viability, ATPlite luminescence, 48 h; series mostly up to 57.5 µM; note: nearly all actives have a fitted effect of over 55% in size
# Procedure, shortened: (§2)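 Cells, 1,000 per well, plated 16 h, then exposed 48 h at 37 C to compounds. Viability by ATPlite luminescence after 15 min at room temperature.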
# CAOV3 = test: as above; settings: Gynecologic cancer cell panel viability, ATPlite luminescence, 48 h; series mostly up to 57.5 µM
# Procedure, shortened: as §2
# CASKI = test: as above; settings: Gynecologic cancer cell panel viability, ATPlite luminescence, 48 h; series mostly up to 57.5 µM
# Procedure, shortened: as §2
# Es-2 = test: as above; settings: Gynecologic cancer cell panel viability, ATPlite luminescence, 48 h; series mostly up to 57.5 µM
# Procedure, shortened: as §2
# HeLa = test: as above; settings: Gynecologic cancer cell panel viability, ATPlite luminescence, 48 h; series mostly up to 57.5 µM
# Procedure, shortened: as §2
# Hek293T = test: as above; settings: Gynecologic cancer cell panel viability, ATPlite luminescence, 48 h, control line for the selectivity index; series mostly up to 57.5 µM
# Procedure, shortened: as §2
# JEG-3 = test: as above; settings: Gynecologic cancer cell panel viability, ATPlite luminescence, 48 h; series mostly up to 57.5 µM
# Procedure, shortened: as §2
# OV90 = test: as above; settings: Gynecologic cancer cell panel viability, ATPlite luminescence, 48 h; series mostly up to 57.5 µM
# Procedure, shortened: as §2
# KB-3-1 = test: Cytotoxic Profiling of Annotated Libraries Using Quantitative High-Throughput Screening (AID 1296008); settings: Five cell lines viability, CellTiter-Glo ATP luminescence, 48-72 h; max response: active compounds read low; note: nearly all actives have a fitted effect of over 60% in size
# Procedure, shortened: as §1
# Potency is the fitted concentration of half-maximal effect.
SMILES,max response (CRL-7250),max response (HaCat),max response (NIH3T3),Potency (C33A),Potency (CAOV3),Potency (CASKI),Potency (Es-2),Potency (HeLa),Potency (Hek293T),Potency (JEG-3),Potency (OV90),max response (KB-3-1),outcome (NIH3T3),Potency (CRL-7250),Potency (HaCat),Potency (NIH3T3),outcome (CRL-7250),Potency (KB-3-1),outcome (KB-3-1)
Cc1nc2c(C(F)(F)F)cccc2nc1-c1ccc(-c2cccc(S(C)(=O)=O)c2)cc1,-1.09%,-0.882%,-12.4%,inactive,inactive,inactive,inactive,inactive,inactive,inactive,inactive,,,,,,,,
O=C(NCCN1CCC(n2c(=O)[nH]c3ccccc32)CC1)c1cc2cc(F)ccc2[nH]1,4.31%,,,inactive,inactive,inactive,inactive,inactive,inactive,inactive,inactive,1.32%,inactive,,,,,,
COc1cc(O)c2c(c1)/C=C/C[C@H](O)[C@H](O)C(=O)/C=C\C[C@H](C)OC2=O,,,,,22.4 µM (active),,15.8 µM (active),,15.8 µM (active),inactive,,,,16.4 µM (active),9.2 µM (active),5.8 µM (active),,,
CC(C)c1cc(-c2ccc(F)c3ccccc23)nc(N)n1,2.23%,,,inactive,inactive,inactive,inactive,inactive,inactive,inactive,inactive,-2.32%,inactive,,,,,,
O=C(Nc1ccccc1Br)NC1CCN(c2ccc(C(F)(F)F)cn2)C1 (configuration not stated),,,-7.45%,inactive,inactive,inactive,inactive,inactive,inactive,inactive,inactive,-16.5%,,,,,inactive,,
CC1=CC2/C=C(\C)CCC3OC(C)(C)OC3CCC(=O)C23C(=O)NC(CC(C)C)C3C1C (configuration not stated),4.29%,,-3.16%,inactive,inactive,inactive,inactive,inactive,inactive,inactive,inactive,3.72%,,,,,,,
C[C@@H](Nc1ncnc2[nH]c(-c3ccc(O)cc3)cc12)c1ccccc1,-9.15%,,,,,22.4 µM (active),inactive,,inactive,inactive,inactive,,,,0.82 µM (active),14.6 µM (active),,,
NC(=O)CCCSc1nc(N)nc(-c2c(Cl)cc3c4c(cccc24)COC3)n1,,,,0.891 µM (active),,,,inactive,,,0.708 µM (active),,,1.46 µM (active),0.291 µM (active),0.731 µM (active),,,
CC1(C)OC[C@H](NC(=O)Nc2ccc(Br)cc2Br)[C@H](c2ccccc2)O1,,-5.94%,0.948%,inactive,inactive,inactive,inactive,inactive,inactive,inactive,inactive,,,,,,inactive,,
COC(=O)C[C@H]1[C@]2(C)C3=C(C)[C@H](c4ccoc4)C[C@H]3O[C@@H]2[C@H](O)C2[C@](C)(C(=O)OC)C=CC(=O)[C@@]21C (some centres not stated),-6.81%,-7.74%,3.36%,inactive,,inactive,inactive,inactive,inactive,inactive,inactive,,,,,,,,
Cc1noc(C)c1-c1cc(O)cc(C(O)c2ccccc2)c1 (configuration not stated),,-28.1%,,inactive,,,,,inactive,inactive,inactive,,,7.31 µM (active),,10.3 µM (active),,,
CC(=O)OC1C(OC(=O)c2ccccc2)C2C(=C(C)CCC2(C)C)C23CCC(C)(C2)C(=O)CC13 (configuration not stated),-34.2%,-3.85%,-18.4%,inactive,inactive,inactive,inactive,inactive,,inactive,,,,,,,,,
CC(=O)Nc1nc(C)c(-c2nc(N3CCCC(O)C3)no2)s1 (configuration not stated),,,,inactive,,,inactive,,,,,,,8.2 µM (active),4.11 µM (active),18.4 µM (active),,,
CCCc1ccc(OCC(=O)N(Cc2nc(-c3cccnc3)no2)C(C)C)cc1,,-2.41%,-9.24%,inactive,inactive,inactive,inactive,inactive,,inactive,inactive,,,23.1 µM (active),,,,,
CCc1cc2c(cc1CC)CC(NCC(O)c1ccc(O)c3[nH]c(=O)ccc13)C2 (configuration not stated),,2.19%,2.82%,inactive,inactive,inactive,inactive,inactive,inactive,inactive,inactive,,,,,,inactive,,
O=C(Nc1ccccc1)c1ccc(Nc2nnc(-c3ccc(O)cc3)c3ccccc23)cc1,-21.4%,-7.55%,-26.5%,inactive,inactive,inactive,inactive,inactive,inactive,inactive,inactive,,,,,,,,
C/C(=C/C=C\C=C\Cc1cnco1)[C@@H](O)C(C)(C)C(N)=O,0.0485%,-5.26%,-15.3%,inactive,inactive,inactive,inactive,inactive,inactive,inactive,inactive,,,,,,,,

SMILES,max response (CRL-7250),max response (HaCat),max response (NIH3T3),Potency (C33A),Potency (CAOV3),Potency (CASKI),Potency (Es-2),Potency (HeLa),Potency (Hek293T),Potency (JEG-3),Potency (OV90),max response (KB-3-1),outcome (NIH3T3),Potency (CRL-7250),Potency (HaCat),Potency (NIH3T3),outcome (CRL-7250),Potency (KB-3-1),outcome (KB-3-1)
CC(=O)NC(C)c1cnc(-c2cnc(Oc3ccc(OC(C)C)cc3)s2)s1 (configuration not stated),-17.1%,2.34%,0.946%,,inactive,inactive,,inactive,inactive,inactive,inactive,,,,,,,,
CC(=O)Nc1cccc(Nc2ncnc(N3CCC(OCc4ccc(OC(F)(F)F)cc4)CC3)n2)c1C,,-26.7%,-3.89%,,inactive,inactive,inactive,inactive,,inactive,inactive,,,13 µM (active),,,,,
CC(F)(F)CN1CCOc2c(nn(-c3ccccc3Cl)c2-c2ccc(Cl)cc2)C1=O,,-16.2%,-14.8%,inactive,inactive,,inactive,inactive,inactive,inactive,inactive,,,,,,inactive,,
CCOc1cn(-c2ccc(F)cc2C)nc1C(=O)Nc1ccc(Oc2ccnc3cc(OC)c(OC)cc23)c(F)c1,-25.1%,,,inactive,inactive,inactive,inactive,inactive,inactive,inactive,inactive,5.26%,,,,5.8 µM (active),,,
C/C=C(/C)C(=O)O[C@@H]1C[C@@H](OC(=O)CC(C)C)C2(C)C3C(=O)C=C(C)C2C3C1(C)C (some centres not stated),0.438%,,-2.22%,inactive,inactive,inactive,inactive,inactive,inactive,inactive,inactive,5.54%,,,,,,,
CC(=O)O[C@@]12CO[C@@H]1C[C@H](O)[C@@]1(C)C(=O)[C@H](O)C3=C(C)[C@@H](OC(=O)[C@H](O)[C@@H](NC(=O)OC(C)(C)C)c4ccccc4)C[C@@](O)([C@@H](OC(=O)c4ccccc4)C12)C3(C)C (some centres not stated),,,,inactive,inactive,,,,,inactive,inactive,,,0.005 µM (active),,0.0224 µM (active),,0.0036 µM (active),
Cn1ncc2cc(-c3cnc(N)c(Cl)c3N3CCC4(CCNC4=O)CC3)ccc21,,,,inactive,inactive,inactive,inactive,inactive,inactive,inactive,inactive,,,,,,inactive,,inactive
O=C(Cc1c(F)cccc1F)Nc1cc(OCc2ccc(Cl)cc2)ccn1,3.56%,,-10.7%,inactive,inactive,inactive,inactive,inactive,inactive,inactive,inactive,,,,,,,,inactive
Cc1cc(C)c2c(c1)C(N(Cc1cc(C(F)(F)F)cc(C(F)(F)F)c1)c1nnn(C)n1)CCCN2CC1CCC(C(=O)O)CC1 (configuration not stated),2.9%,,,inactive,inactive,inactive,,,inactive,inactive,inactive,,,,,,,14.6 µM (active),
CC1(CO)CC2C(O)C3=C(CC(C)(O)C2C1)C(=O)OC3 (configuration not stated),-1.99%,,1.99%,inactive,inactive,inactive,inactive,inactive,inactive,inactive,inactive,9.13%,,,,,,,
Cc1ccnn1-c1ccc(C(=O)N2CCN(S(=O)(=O)c3ccc(Cl)c(C(F)(F)F)c3)CC2)cc1,,,-5.12%,inactive,inactive,inactive,inactive,inactive,inactive,inactive,inactive,-18.8%,,,,,inactive,,
CC(C)=CCC/C(C)=C/COCC1OC(n2ccc(=O)[nH]c2=O)C(O)C1O (configuration not stated),-3.59%,,,,,inactive,inactive,inactive,inactive,inactive,,7.71%,,,,,,,
CCCSc1nc(N[C@@H]2C[C@H]2c2ccc(F)c(F)c2)c2nnn([C@@H]3C[C@H](OCCO)[C@@H](O)[C@H]3O)c2n1,,,-24.3%,inactive,inactive,,inactive,inactive,inactive,inactive,inactive,-26.6%,,,,,inactive,,
Fc1ccc(N2CCCCC2)c(NC(=S)c2ccncc2)c1,3.95%,,-6.72%,inactive,inactive,inactive,inactive,inactive,,inactive,inactive,-9.62%,,,,,,,
COc1ccc([C@H]2Cc3cccc(O)c3C(=O)O2)cc1OC,-21.6%,,,inactive,inactive,inactive,inactive,inactive,inactive,inactive,inactive,2.52%,,,,,,,
CC1(NC(=O)c2ccc(C#Cc3cccc(F)c3)cn2)COC1,4.8%,,-3.45%,inactive,inactive,inactive,inactive,inactive,inactive,inactive,inactive,-5.29%,,,,,,,
